Inconclusive results are not listed. Values without a mark were called inactive. Calls come from the whole dose curve; as a rule, active = well fitted inhibition curve with a large enough effect; inconclusive = small, poorly fitted or top-dose-only effect; inactive = no such curve, though single readings can be large or run the other way.

The values below come from PubChem BioAssay (NCATS).
% is set by controls: 0 for no effect and ±100 for the full control effect.

The nature of this experiment: Primary qHTS for small molecule stabilizers of the endoplasmic reticulum resident proteome: Secreted ER Calcium Modulated Protein (SERCaMP) assay (AID 1508630). The settings on record: SH-SY5Y GLuc-SERCaMP (Gaussia luciferase released on ER calcium loss) secretion, thapsigargin, luminescence; series mostly up to 38.4 µM; activity change, negative = inhibition: at the top concentration. An outline of the steps:
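GLuc-SERCaMP-expressing SH-SY5Y cells, pretreated 16 h with compound, are challenged with thapsigargin to empty ER calcium stores; after 4 h, coelenterazine is added directly to the medium and luminescence is imaged.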
Background: In qHTS, concentration-response curves come from the screen itself.
For `O=C1c2ccccc2C(=O)C1C(=O)C(c1ccccc1)c1ccccc1`, the “activity change, negative = inhibition” value was -27.4%.

In the case of `CC(Cc1ccccc1)N(C)Cc1ccco1` (stereo unspecified), the “activity change, negative = inhibition” value is -17.5%.

On to `O=C(Nc1ccc(Br)cc1)c1cc(Br)cc(Br)c1O`, for which the “activity change, negative = inhibition” value is 179%.

On to `COP(=S)(OC)Oc1ccc(S(=O)(=O)N(C)C)cc1`, for which the “activity change, negative = inhibition” value is -24.7%.

As to `CCN[C@@H](C)Cc1cccc(C(F)(F)F)c1`, the “activity change, negative = inhibition” value was -0.593%.

Take `O=c1[nH]c2ccccc2n1C1CCNCC1`: the “activity change, negative = inhibition” value was -29%.
